Bioassay records (PubChem)
Shown are actives, neighbours in structure and some others; about 3.7% of the full set was active somewhere.
tim23-1 inh: growth inhibitors of tim23-1 mutant yeast, primary screen, luminescence, uHTS | S. cerevisiae tim23-1 growth, BacTiter-Glo luminescence, 24 h | 330,000 tested, 1.3% active | inhibition, % at 20 µM | AID 463212, 2010;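 active means growth inhibition of the mutant yeast at or above 50%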;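 further: temperature-sensitive mutant grown at 25 °C; plate controls were DMSO-treated mutant yeast for no effect and medium wells lacking yeast for full effect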
tim10-1 inh: growth inhibitors of tim10-1 mutant yeast, primary screen, luminescence, uHTS; S. cerevisiae tim10-1 ts strain growth, BacTiter-Glo, 24 h; inhibition, % at 20 µM; 330,000 tested, 2.2% active;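 active means inhibition of at least 40%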;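 further: mutant grown at 25 °C; 0% = DMSO wells with yeast and 100% = wells holding no yeast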
TIM10 inh: growth inhibitors of isogenic TIM10 control yeast, primary screen, counter-screen for tim10-1 yeast inhibitor project, luminescence, uHTS; inhibition, % at 10 µM; AID 463195, 2010; S. cerevisiae TIM10 strain growth, BacTiter-Glo luminescence, 24 h; 330,000 tested, 1.4% active;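 active means inhibition of 40% or more at the single tested concentration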;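 further: wild-type TIM10 isogenic control strain grown at permissive 25 °C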
PfHsp90 set2: growth inhibition of PfHsp90-expressing yeast, primary screen, antimalarial PfHsp90 inhibitor project, S. cerevisiae, BacTiter-Glo luminescence, single point, set 2 | BacTiter-Glo ATP, 48 h; yeast lacking PDR1 and PDR3 efflux regulators | inhibition, % at 9.4 µM | 310,000 tested, 0.32% active | AID 504621, 2011;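 active means every replicate shows inhibition above about 80%, whatever the replicate mean, limit read from the data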;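 further: 0% = DMSO neutral controls and 100% = 20 µM radicicol positive controls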
Rce1 inh: yeast Rce1p protease inhibitors, primary screen, biochemical, fluorescence, cell-free homogeneous; AID 2563, 2010; yeast membranes, quenched prenylated peptide cleavage fluorescence; 290,000 tested, 0.27% active; calls only; CAAX prenyl protease 2 (Saccharomyces cerevisiae (strain ATCC 204508 / S288c)), Q03530;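 active means fall in fluorescence gain of 50% or more versus controls, with final raw signal at or below 3038400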;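 further: plate controls were neutral control wells for no effect and wells lacking membranes for full effect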
Target sequence (Q03530 whole entry, looked up): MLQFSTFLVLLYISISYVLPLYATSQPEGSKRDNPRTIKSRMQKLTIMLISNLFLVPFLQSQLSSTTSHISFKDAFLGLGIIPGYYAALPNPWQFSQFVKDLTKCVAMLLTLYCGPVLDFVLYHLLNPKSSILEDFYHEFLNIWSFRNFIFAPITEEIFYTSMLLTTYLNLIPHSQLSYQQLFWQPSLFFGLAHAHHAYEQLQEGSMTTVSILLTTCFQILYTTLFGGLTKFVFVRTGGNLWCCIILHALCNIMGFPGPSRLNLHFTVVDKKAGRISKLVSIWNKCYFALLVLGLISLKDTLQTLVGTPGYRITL
tim10-1 confirm: growth inhibitors of tim10-1 mutant yeast, confirmation, single concentration, luminescence, S. cerevisiae. shares compounds with tim10-1 inh. S. cerevisiae tim10-1 ts strain growth, BacTiter-Glo, 24 h. inhibition, % at 20 µM. 7,400 tested, 56% active;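 active means inhibition of yeast growth at or above a set limit in either of two repeat tests at 20 µM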;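 further: tim10-1 mutant grown at permissive 25 °C to find synthetic lethal compounds; 0% = DMSO yeast wells and 100% = medium wells without yeast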
TIM10 conf: growth inhibitors of wild-type TIM10 yeast, confirmation, counter-screen for tim10-1 synthetic lethality project, single concentration, luminescence, S. cerevisiae; shares compounds with TIM10 inh; S. cerevisiae tim10 strain growth, BacTiter-Glo luminescence, 24 h; inhibition, % at 10 µM; 4,600 tested, 63% active;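 active means inhibition of yeast growth at or above a set limit in either of two replicates at 10 µM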;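 further: this counterscreen used the strain with wild-type TIM10; 0% = yeast with DMSO and 100% = medium wells lacking yeast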
tim23-1 conf: tim23-1 mutant yeast growth inhibitors, confirmation, luminescence, single concentration; shares compounds with tim23-1 inh; S. cerevisiae tim23-1 growth, BacTiter-Glo luminescence, 24 h; inhibition, % at 20 µM; 4,400 tested, 83% active;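 active means inhibition above about 39% in either of two replicate wells at 20 µM, limit read from the data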;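 further: temperature-sensitive tim23-1 mutant grown at 25 °C; 0% = DMSO wells with yeast and 100% = medium wells without yeast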
Numbers without * were called inactive; i = inactive; / = no result given.

SMILES | tim23-1 inh | tim10-1 inh | TIM10 inh | PfHsp90 set2 | Rce1 inh | tim10-1 confirm | tim23-1 conf | others
CCc1cccc(NC(=O)CSc2nnc(Cc3ccc(OC)cc3)c(=O)[nH]2)c1 | -10 | -20 | -10 | / | i | / | /
O=C(CC1Nc2ccccc2NC1=O)Nc1cc(Cl)cc(Cl)c1 (stereo not given) | 64* | 79* | 41* | / | i | -2 | 15 | TIM10 conf=-32
O=c1c(Cl)c(NCc2ccco2)cnn1C12CC3CC(CC(C3)C1)C2 | 31 | -21 | -11 | 14 | i | / | /
Cc1ccc(C(=O)Oc2cc(N)n(S(=O)(=O)c3ccc(F)cc3)n2)cc1 | 52* | 49* | 45* | -34 | i | 34* | 43* | TIM10 conf=49*
CC1(C)O[C@@H]2[C@H](O1)[C@@H](COS(=O)(=O)O)O[C@H]2n1cc(Br)c(=O)[nH]c1=O | 7 | -11 | -2 | / | / | / | /
Cc1ccc(S(=O)(=O)CC(=O)Nc2nc(-c3ccccc3)cs2)cc1 | 52* | 44* | 29 | / | i | 45* | 47*
CC(C)(C)c1ccc(CN2N=Nc3ccccc3S2(=O)=O)cc1 | 63* | 72* | 60* | 5 | i | 64* | 28 | TIM10 conf=-1
CC(C)CN(CC(C)C)C(=O)C12CCC(C)(C(=O)O1)C2(C)C (stereo not given) | 20 | 23 | 17 | 7 | i | / | /
Cc1cc(C)cc(N=Cc2ccc([N+](=O)[O-])s2)c1 | 55* | 56* | 83* | 106* | i | 71* | 74* | TIM10 conf=86*
Cc1ccccc1C(=O)O/N=C(\N)c1ccncc1 | 2 | 15 | -13 | 9 | i | / | /
CC(C)CC(=O)NC(=S)Nc1ccccc1F | 27 | 16 | -11 | 14 | i | / | /
S=c1[nH]nc(-c2ccncc2)n1/N=C/C(Cl)=C\c1ccccc1 | 58* | 56* | 67* | -29 | / | 50* | 48* | TIM10 conf=58*
Oc1ccc(Cl)cc1/C=N/c1nccs1 | 55* | 45* | 30 | 4 | i | 44* | 30
COc1ccc(N(CC(=O)NCc2ccccc2C)S(=O)(=O)c2ccccc2[N+](=O)[O-])c(OC)c1 | 8 | 9 | 12 | -6 | / | / | /
CCCN1C(=O)/C(=C/c2nc3ccccc3c(=O)[nH]2)c2ccccc21 | 52* | 51* | 42* | 6 | i | 36* | 55* | TIM10 conf=16
CC(C)CC(C(=O)NC(C)(C)C)N(Cc1cccs1)C(=O)c1snc(C(N)=O)c1N (stereo not given) | 34 | 10 | 2 | 40 | i | / | /
Cc1ccccc1NC(=O)Cn1nnc2ccccc21 | -9 | -16 | -14 | -11 | i | / | /
Cc1cccc(NC(=O)/C(C#N)=C\c2cccnc2)c1 | 79* | 67* | 66* | -7 | i | 56* | 78* | TIM10 conf=59*
Cc1cccc(NS(=O)(=O)c2cnc(Cl)c(Br)c2)n1 | 9 | 8 | 3 | 3 | i | / | /
Cc1ccccc1OCC(=O)Nc1cc(S(=O)(=O)N2CCCCC2)ccc1N1CCN(C)CC1 | 4 | 2 | 5 | 11 | / | / | /
COC(=O)[C@]1(Cc2ccccc2)N[C@H](CN(C)C(=O)Nc2ccc(OC)cc2)[C@@H]2C(=O)N(Cc3ccccc3)C(=O)[C@@H]21 | 13 | 10 | 13 | -2 | / | / | /
CC1CC(C)(C)CC2(C1)NC(=O)N(CC(=O)OCc1ccc(Br)cc1)C2=O (stereo not given) | 10 | 14 | -2 | 10 | / | / | /
Oc1c(Br)cc(Cl)cc1C=Nc1ccccc1Br | 84* | 46* | 38 | 0 | i | 25 | 79*
O=C1c2ccccc2C(=O)c2c1oc(C(F)(F)F)c2C(=O)c1ccccc1 | 80* | 80* | 78* | -85 | i | 72* | 76* | TIM10 conf=92*
Cc1cccc(C2=NN(c3ccc(Br)cc3)[C@@H](C(=O)N3CCOC3=O)[C@@H]2c2ccc(F)cc2)c1 | 17 | 19 | 9 | -4 | i | / | /
SMILES | tim23-1 inh | tim10-1 inh | TIM10 inh | PfHsp90 set2 | Rce1 inh | tim10-1 confirm | tim23-1 conf | others
O=S(=O)(NC12CC3CC(CC(C3)C1)C2)c1ccc(F)cc1 | 55* | 48* | 12 | 0 | i | 30* | 49*
CCC(c1ccccc1)c1nnc(NC(=O)c2ccco2)s1 (stereo not given) | 10 | 7 | 8 | / | i | / | /
O=C(N/N=C/C=C/c1ccco1)c1cnccn1 | -6 | -18 | 6 | 29 | i | / | /
Cc1ccc(NS(=O)(=O)c2ccc(-c3cnc(C4CC4)o3)cc2)c(C)c1 | 51* | 53* | 1 | -3 | i | 17 | 38
CCOc1ccc(N(Cc2nnc3n2CCCCC3)C(=O)Nc2cccc(C)c2)cc1 | -23 | 7 | 7 | 1 | i | / | /
COC(=O)c1scc(C)c1NC(=O)c1ccccc1F | 5 | 12 | 1 | -45 | i | / | /
Cc1cc2cc(C=C(C#N)C#N)c(Cl)nc2cc1C | 62* | 55* | 38 | 12 | i | 56* | 66*
O=C(/C=C/c1ccco1)NC(=S)Nc1cc(C(F)(F)F)ccc1N1CCOCC1 | 22 | 39 | 32 | -9 | i | / | /
Oc1c(Br)cc(Br)cc1/C=N/c1nccs1 | 75* | 46* | 29 | 57 | / | 34* | 90*
C=CCn1c(SCC(=O)Nc2ncc(Cc3cc(Cl)ccc3Cl)s2)nnc1-c1ccncc1 | 7 | 11 | -1 | 2 | i | / | /
CCOc1ccccc1NC(=O)NS(=O)(=O)c1ccc(C)cc1 | 13 | -10 | 2 | -7 | i | / | /
Nc1ccccc1C#Cc1ccccc1 | 2 | -5 | -9 | -3 | i | / | /
O=C(O)/C(=C\c1ccccc1OC(F)F)Sc1nnc(-c2ccc(F)cc2)o1 | 70* | 71* | 59* | -14 | i | 75* | 71* | TIM10 conf=68*
Cc1ccc(-c2n[nH]c(=S)n2/N=C/C=C\c2ccccc2[N+](=O)[O-])cc1 | 21 | 23 | 39 | / | i | / | /
O=C(NC12CC3CC(CC(C3)C1)C2)c1ccc([N+](=O)[O-])o1 | 64* | 57* | 34 | 0 | i | 67* | 51*
CSc1nnc2n(C)c3c(c(=O)n12)C1(CCCC1)Cc1ccccc1-3 | 62* | 45* | 40* | 9 | i | 30 | 50* | TIM10 conf=35*
O=C(CN1CCC(C(=O)O)CC1)Nc1ccccc1Oc1ccccc1 | 10 | 8 | 11 | / | i | / | /
